# Compounds with a hit are over-represented: about 7.9% of the library has one in this group of screens.
# KB-3-1 cytotox – kills parental KB-3-1 adenocarcinoma cells; KB-3-1 viability, CellTiter-Glo ATP luminescence, 72 h; Potency, µM (top dose mostly 46.1 µM), actives largely listed as cytotoxic; 400,000 tested, 1.4% active; AID 1347075; further: on the % scale 0 is the no-effect control and ±100 the full control effect; nearly all actives have a fitted effect of over 60% in size
#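 Here the drug-naive KB-3-1 line serves as comparator for MDR sub-line selectivity; cells received compound titrations, 72 h at 37 °C, then CellTiter-Glo readout.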
# KB-V1 cytotox – kills drug-selected multidrug resistant KB-V1 cells; KB-V1 MDR cells viability, CellTiter-Glo, 72 h; Potency, µM (series often up to 46.1 µM), most hits filed as cytotoxic; 400,000 tested, 3.4% active; further: on the % scale 0 is the no-effect control and ±100 the full control effect; nearly all actives have a fitted effect of over 60% in size
#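 Cytotoxicity toward P-gp-expressing KB-V1 cells was determined as loss of CellTiter-Glo luminescence after 72 h at 37 degrees C. Compounds were tested in quantitative HTS format across a concentration range, with curves fitted to normalized data.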
# SW480 rereplic – inducers of DNA re-replication in SW480 colon cancer cells; SW480 DNA re-replication, Hoechst DNA content imaging, 48 h; Potency, µM (series often up to 46.1 µM), for inactives: top-dose re-replication activation, usual class: activators; 340,000 tested, 1.8% active; AID 624297; further: % of control where 0% means no effect; nearly all actives have a fitted effect of over 55% in size
#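 Image-based DNA-content assay: after two days of treatment, nuclei were labelled with the DNA dye Hoechst and imaged, and hits were compounds raising the count of nuclei showing high fluorescence intensity.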
# MCF10A rereplic – induces DNA re-replication in MCF 10a normal breast cells | MCF 10A DNA re-replication, Hoechst nuclear intensity, 48 h | Potency, µM (titrated, usually from 46.1 µM), for the others: at the highest dose activity, positive = re-replication, usual class: activators | 350,000 tested, 2.9% active; further: % of control where 0% means no effect; nearly all actives have a fitted effect of over 50% in size
# HT1080NT lethal – kills 2HG-producing HT-1080-NT fibrosarcoma cells; HT-1080-NT fibrosarcoma viability, CellTiter-Glo ATP luminescence, 48 h; Potency, µM (highest dose often 46.1 µM), inactives show top-dose activity, negative = less viability, hits mostly cytotoxic; 360,000 tested, 1.6% active; AID 686970;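 further: NT is the 2HG producing partner of a matched IDH1 knockdown line; 0% = DMSO-treated cells and -100% = media-only wells without cells; nearly all actives have a fitted effect of over 55% in size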
#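 Read-out is CellTiter-Glo luminescence after 10 minutes at room temperature, following 48 hours' compound treatment of HT-1080-NT cells (750 cells/well, RPMI, 5% FBS, 37 degrees C).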
# HT1080 IDH1KD tx – HT-1080 IDH1 knockdown cell toxicity (counter line) | Potency, µM (series often up to 46.1 µM), for the others: at the highest dose activity, negative = toxicity, most hits filed as cytotoxic | AID 686971 | HT-1080 IDH1 knockdown viability, ATP luminescence, 48 h | 360,000 tested, 2% active;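 further: 0% = DMSO wells and -100% = cell-free medium wells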
#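 In this qHTS, HT-1080 cells depleted of IDH1 are exposed for 48 h at 37 °C to compound titrations. Toxicity is scored from CellTiter-Glo luminescence, with DMSO as full viability and medium alone as none.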
# Active calls of the source: *; i = inactive; ? = inconclusive; . = not tested or not shown; [ ] = another dose, or the depositor's remark. The call rests on the fitted dose curve; in most records, active means well fitted curve in the direction sought with a large enough effect; inconclusive means small, poorly fitted or top-dose-only effect, or another doubt; inactive means no such curve, though single readings can be large; an effect the other way counts as inactive or inconclusive. Potency means the concentration at half of the fitted maximal effect.
SMILES,KB-3-1 cytotox,KB-V1 cytotox,SW480 rereplic,MCF10A rereplic,HT1080NT lethal,HT1080 IDH1KD tx
Cc1ccccc1S(=O)(=O)NCC1CCCO1 (configuration not stated),i,i,26µM*,-12%,4%,12%
Cc1ccc(N2CCN(c3c(CN4CCCC4)c(=O)oc4ccccc34)CC2)c(C)c1,i,i,.,.,.,.
O=C(Cn1c(SCCOc2ccccc2)nc2ccccc21)N1CCOCC1,i,i,.,.,.,.
Cc1ccccc1/C=C1\Sc2ccc(C(=O)N3CCN(c4ccccn4)CC3)cc2N(C)C1=O,i,?,3%,23µM*,0%,-15%
Cc1ccc(C)c(NS(=O)(=O)c2cc(C(=O)NCc3ccncc3)ccc2C)c1,i,i,-3%,10%,1%,-1%
O=C(CSc1nc2ccccc2n1-c1ccccc1)Nc1ncc(Cl)cc1Cl,5.2µM*,?,7%,?,-3%,-22%
COc1ccc(C(C(=O)NCC2CCCO2)N(C(=O)c2snc(C(N)=O)c2N)c2ccc(C)cc2)cc1OC (configuration not stated),i,i,-7%,1%,-10%,-8%
c1ccc(C2CCC(N3CCN(c4ccccc4)CC3)CC2)cc1 (configuration not stated),i,i,-6%,9%,-2%,-24%
O=C1CC(c2cc(Br)ccc2F)c2cc3c(cc2N1)CCC3 (configuration not stated),1.6µM*,?,1.2µM*,1.5µM*,1.8µM*,1.3µM*
Cn1c2ccccc2c(=O)c2ccc(C#Cc3ccc(N)cc3)cc21,i,i,15µM*,?,?,?
[N-]=[N+]=NCC/C=C\C1NS(=O)(=O)OCC1O (configuration not stated),i,i,-8%,3%,0%,9%
CN(C(=O)COC(=O)c1n[nH]c2ccccc12)c1ccccc1,i,8.2µM*,2%,1%,2%,26%
COc1ccc2c(c1)Cc1c-2cc(Br)c(N)c1Br,i,i,.,.,3%,1%
CCS(=O)(=O)N1CCc2cc(C(=O)N3CCN(c4cccc(C(F)(F)F)c4)CC3)ccc21,16µM*,?,.,.,.,.
COc1cc(C(=O)Nc2sc3c(c2C#N)CCN(C(C)=O)C3)cc(OC)c1OC,?,i,0%,11%,-17%,-7%
CC1CCN(S(=O)(=O)c2cc(C(=O)Nc3ccccn3)ccc2Br)CC1,i,?,5%,15%,-8%,1%
C=C1C(=O)O[C@H]2C[C@H]1[C@@H](OC(C)=O)C/C(C)=C/CC/C(C)=C\CC[C@]2(C)O,i,i,23µM*,?,13µM*,16µM*
COc1cc2ncnc(NCc3cccc(F)c3F)c2cc1OC,i,i,-8%,-8%,-6%,5%
Cc1cc(NC(=O)CC(C)C)c(=O)n(Cc2ccccc2F)c1,i,i,2%,15%,-5%,-6%
Oc1ccc(/C=N/N=C(c2ccccc2)c2ccccc2)c(O)c1O,?,i,-2%,21µM*,-15%,?
CCCCCCSc1cc(-c2nc3cc(C)ccn3c2NC2CCCCC2)ccc1OC,?,i,-2%,?,1%,6%
Cc1ccc(CN(C)C(=O)c2ccc(S(=O)(=O)N(C)c3ccccc3)cc2)o1,i,i,8.2µM*,?,4%,4%
COc1ccc(-c2oc3ncn4nc(COc5ccccc5C)nc4c3c2-c2ccc(OC)cc2)cc1,i,i,.,.,.,.
Cc1ccccc1OCC(O)CNC1CCC(NCC(O)COc2ccccc2C)CC1 (configuration not stated),3.3µM*,18µM*,4.1µM*,?,2.9µM*,2.3µM*
NC(=O)C1CCN(C(=O)Nc2ccccc2)CC1,.,.,2%,1%,.,.
SMILES,KB-3-1 cytotox,KB-V1 cytotox,SW480 rereplic,MCF10A rereplic,HT1080NT lethal,HT1080 IDH1KD tx
CCC(=O)C1CCCN(C(=O)c2cccc(OC3CCN(S(C)(=O)=O)CC3)c2)C1 (configuration not stated),i,i,4%,-1%,-4%,1%
C=CCn1c(SCc2nc3ccccc3[nH]2)nnc1-c1ccc(OC)cc1,i,4.6µM*,-8%,22%,7%,0%
Cc1cc(NC(=O)/C=C/c2cccc(F)c2)n(-c2nc3ccccc3[nH]2)n1,?,?,?,16µM*,-8%,-17%
Cc1ccc2oc(=O)n(Cc3ccccc3)c2c1,i,i,5%,-14%,-5%,0%
Cc1ccc(C)c(N2CCN(C(=O)CCc3nc(-c4ccc(Br)cc4)no3)CC2)c1,i,i,21%,21%,-2%,-1%
CCOC(=O)c1c(C)[nH]c(C)c1C(=O)COC(=O)c1cccc(S(=O)(=O)N(CC)CC)c1,i,i,9%,?,0%,-11%
COc1cc(C)c(S(=O)(=O)N2CCOCC2)cc1C,i,i,8.2µM*,3.3µM*,-2%,9%
CCc1cc(=O)n2[nH]c(-c3ccccc3)c(-c3ccccc3)c2n1,?,i,21µM*,?,?,?
O=C(Cc1ccccc1)NCC(=O)OCC(=O)c1cccc2ccccc12,i,i,.,.,.,.
CCOc1ccc(CNC(=O)C2CCN(S(=O)(=O)N3CCC(C)CC3)CC2)cc1OC,i,i,.,.,9%,0%
CC(C)Cn1c(=O)c2c(nc3n2CCCN3CCc2ccccc2)n(C)c1=O,i,10µM*,1%,11%,-3%,-22%
CC1=CS/C(=C(/C#N)C(=O)NCc2ccco2)N1c1ccccc1,i,i,-2%,6%,3%,4%
CCOC(=O)/C=c1/s/c(=C\c2c(OC)ccc3ccccc23)c(=O)n1CC(=O)NCC1CCCO1 (configuration not stated),?,4.6µM*,15µM*,?,16µM*,?
CC(C)NC(=O)C1C(c2ccccc2)=Nc2ccccc2N1C(=O)c1cc(Cl)cc(Cl)c1 (configuration not stated),i,?,.,.,16µM*,16µM*

# Compound activity from PubChem BioAssay.
